A selection: hits, their analogues and other compounds. The true share with any hit is near 2.9%.
MEKK2mut PB1 HTS = signal of MEK5 binding to mutant human MEKK2 PB1 domain; hit rate 0.35% among 290,000; AID 1530; bead flow cytometry, Alexa488-MEK5 binding to MEKK2 mutant; percent response, % at 10 µM; in the data active = percent response above about 24%, passing the limit was not always enough
MEKK3 PB1 HTS = modulators (inhibitors or enhancers) of MEK5 binding to human MEKK3 PB1 domain | Q99759 | bead-based flow cytometry, Alexa488-MEK5 binding to MEKK3; actives lie on both sides; 0 = blocked by unlabeled MEK5, 100 = vehicle | binding response (% of control), % at 10 µM | hit rate 1.4% among 290,000 | AID 1529;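 active = binding response more than 3 SD above or below the average of its plate-row segment, actives on both sides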;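 note: Alexa488 bead fluorescence after subtracting the streptavidin-only scavenger bead signal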
CRFR2-BP ag = agonists of human CRF-binding protein/CRF-R2 receptor complex; HEK293 CRF-R2/CRF-BP, calcium dye fluorescence (FLIPR); percent of saturating CRF peptide response; activation, % at 13.2 µM; hit rate 0.46% among 350,000; AID 588473;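 active = activation of at least 50%, plus an integration ratio under a set limit after plate pattern correction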
MEKK2wt PB1 HTS = raises or lowers MEK5 binding to wildtype human MEKK2 PB1 domain. Q9Y2U5. hit rate 1.1% among 290,000. bead flow cytometry, Alexa488-MEK5 binding to MEKK2 WT; actives lie on both sides. AID 1531. binding response (% of control), % at 10 µM; in the data active = binding response below about 67% or above about 130%
CRFR2-BP antag = antagonists of CRF-binding protein/CRF-R2 receptor complex; HEK293 CRF-R2/CRF-BP, CRF-induced calcium fluorescence; inhibition, % at 11.8 µM; hit rate 0.59% among 350,000;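 active = inhibition of the ligand-induced calcium signal above about 50% at the single tested concentration, limit read from the data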
ABCB6 inh MLPCN = blocks the human ABCB6 transporter. Q9NP58. K562-ABCB6 porphyrin accumulation, flow cytometry, 1 h; active compounds read low. fluorescence ratio to DMSO, % at 10 µM. hit rate 0.19% among 360,000. AID 602162;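 active = fluorescence ratio to DMSO below 75%, the collection mean minus 3 SD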;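 note: signal is porphyrin accumulated inside mitochondria; lower ratio means ABCB6 inhibition with less porphyrin fluorescence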
MEKK2wt confirm = raises or lowers MEK5 binding to wildtype human MEKK2, retest | shares compounds with MEKK3 PB1 HTS | bead flow cytometry, Alexa488-MEK5 binding to MEKK2 WT; actives lie on both sides | binding response (% of control), % at 10 µM | hit rate 2.4% among 5,900 | AID 1892; in the data active = binding response below about 16% or above about 210%; inactive = in between
MEKK2mut confirm = signal of MEK5 binding to mutant human MEKK2, retest | hit rate 2% among 5,900 | AID 1893 | percent response, % at 10 µM | bead flow cytometry, Alexa488-MEK5 binding to MEKK2 mutant | shares compounds with MEKK3 PB1 HTS; in the data active = percent response mostly above about 71%, no sharp cut-off; inactive = mostly below about 38%;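 note: higher means compound restores mutant binding toward wildtype level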
MEKK3 confirm = MEKK3-MEK5 PB1 inhibition, single concentration confirmation; bead flow cytometry, Alexa488-MEK5 binding to MEKK3; active compounds read low; AID 1894; shares compounds with MEKK3 PB1 HTS; binding response (% of control), % at 10 µM; hit rate 1.8% among 5,900;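 active = binding response below 72% of control, or above a set upper limit, though filed actives all read lower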;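 note: lower values mean stronger disruption of MEK5 binding to MEKK3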
Hits are given with their value; [ ] = remark or other dose.

Screening Cc1ccccc1CN1C(=O)c2ccccc2Sc2ccc(C(=O)NCCN3CCOCC3)cc21 returned MEKK2mut PB1 HTS inactive, MEKK3 PB1 HTS inactive, CRFR2-BP ag inactive, MEKK2wt PB1 HTS inactive, CRFR2-BP antag inactive and ABCB6 inh MLPCN inactive.
Screening CCOc1ccc(C(=O)NCC(c2cccs2)N(C)C)cc1OCC (stereo not given) returned MEKK2mut PB1 HTS inactive, MEKK3 PB1 HTS 70[inhibitor], CRFR2-BP ag inactive, MEKK2wt PB1 HTS inactive, CRFR2-BP antag inactive, ABCB6 inh MLPCN inactive, MEKK2wt confirm inactive, MEKK2mut confirm inactive and MEKK3 confirm inactive.
O=C(NCc1ccc(Cl)cc1)C(=O)NCC1OCCN1C(=O)c1cccs1 (stereo not given) was read as MEKK2mut PB1 HTS inactive, MEKK3 PB1 HTS 153.0, CRFR2-BP ag inactive, MEKK2wt PB1 HTS inactive, CRFR2-BP antag inactive, ABCB6 inh MLPCN inactive, MEKK2wt confirm inactive, MEKK2mut confirm inactive and MEKK3 confirm inactive.
Screening COc1cc(NC(=O)CSc2nc3c(c(=O)n(C)c(=O)n3C)n2C)cc(OC)c1 returned MEKK2mut PB1 HTS inactive, MEKK3 PB1 HTS inactive, CRFR2-BP ag inactive, MEKK2wt PB1 HTS inactive, CRFR2-BP antag inactive and ABCB6 inh MLPCN inactive.
O=c1c2cc(Cl)ccc2[nH]c(=S)n1Cc1ccccn1 was read as MEKK2mut PB1 HTS inactive, MEKK3 PB1 HTS 151, CRFR2-BP ag inactive, MEKK2wt PB1 HTS inactive, CRFR2-BP antag inactive, ABCB6 inh MLPCN inactive, MEKK2wt confirm inactive, MEKK2mut confirm inactive and MEKK3 confirm inactive.
Screening O=C(NC1CCCC1)C(c1ccccc1F)N(C(=O)c1csnn1)c1ccccc1 (stereo not given) returned MEKK2mut PB1 HTS inactive, MEKK3 PB1 HTS inactive, CRFR2-BP ag inactive, MEKK2wt PB1 HTS inactive, CRFR2-BP antag inactive and ABCB6 inh MLPCN inactive.
`COc1cccc(-c2ccc(NC(=O)C3CCCN(Cc4cnn(C(C)C)c4)C3)cc2)c1` (stereo not given) gave MEKK2mut PB1 HTS inactive, MEKK3 PB1 HTS inactive, CRFR2-BP ag inactive, MEKK2wt PB1 HTS 147.0, CRFR2-BP antag inactive, ABCB6 inh MLPCN inactive, MEKK2wt confirm inactive, MEKK2mut confirm inactive and MEKK3 confirm inactive.
`CCCCc1ccc(-c2nc(N)n[nH]2)cc1` gave MEKK2mut PB1 HTS inactive, MEKK3 PB1 HTS 1.0[inhibitor], CRFR2-BP ag inactive, MEKK2wt PB1 HTS 2.0[inhibitor], CRFR2-BP antag inactive, ABCB6 inh MLPCN inactive, MEKK2wt confirm inactive, MEKK2mut confirm inactive and MEKK3 confirm inactive.
O=C(Cc1ccccc1)NNC(=O)C1CC=CCC1 (stereo not given) was read as MEKK2mut PB1 HTS inactive, MEKK3 PB1 HTS inactive, CRFR2-BP ag inactive, MEKK2wt PB1 HTS inactive, CRFR2-BP antag inactive and ABCB6 inh MLPCN inactive.
For CCN(CC)C(=O)C1=C(C)N(CCCN2CCCC2=O)C(=O)C(CC(=O)NCCCN(C)C)C1 (stereo not given) the results were CRFR2-BP ag inactive, CRFR2-BP antag inactive and ABCB6 inh MLPCN inactive.
Screening c1cc2nc(C34CC5CC(CC(C5)C3)C4)[nH]c2cn1 returned MEKK2mut PB1 HTS inactive, MEKK3 PB1 HTS 2.0[inhibitor], CRFR2-BP ag inactive, MEKK2wt PB1 HTS 3.0[inhibitor], CRFR2-BP antag inactive, ABCB6 inh MLPCN inactive, MEKK2wt confirm inactive, MEKK2mut confirm inactive and MEKK3 confirm inactive.
`CCN(CC(=O)Nc1ccc(NC(C)=O)cc1)C(=O)c1ccc(=O)[nH]c1` gave MEKK2mut PB1 HTS inactive, MEKK3 PB1 HTS inactive, CRFR2-BP ag inactive, MEKK2wt PB1 HTS inactive, CRFR2-BP antag inactive and ABCB6 inh MLPCN inactive.
CN(Cc1ccccn1)Cc1cn(Cc2ccccc2)nc1-c1ccc2c(c1)OCO2 was read as MEKK2mut PB1 HTS inactive, MEKK3 PB1 HTS inactive, CRFR2-BP ag inactive, MEKK2wt PB1 HTS 196, CRFR2-BP antag inactive, ABCB6 inh MLPCN inactive, MEKK2wt confirm inactive, MEKK2mut confirm inactive and MEKK3 confirm inactive.

Bioassay records (PubChem BioAssay)
